# Measured values from PubChem BioAssay.
# Where “and” joins values, the source holds several entries; their conditions need not be identical. Identical values can stand only once. Calls of active or inactive are those of the source.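 How the source made its calls, unless noted: active means compounds lowering colon cancer cell viability after pretreatment blocking the GSK3B kinase; inactive means the rest.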
# Key:
# [1] = Wnt pathway potentiators raising nuclear beta-catenin – imaging, WNT3A-conditioned medium, mouse C2C12, NPC library, primary screen (AID 1117326; in the data active means nuclear beta-catenin stimulation mostly above about 4.2%, no sharp cut-off; inactive means mostly below about 10%); details: stronger effect = higher value
# [2] = stimulators of insulin release from INS-1E, primary screen, cell-based, 5 mM glucose, NPC library (AID 1117329;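 active means compound raises insulin release from rat beta cells at 5 mM glucose, no numeric limit stated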); details: rat INS-1E insulin secretion, at 10 µM, stronger effect = higher value
# [3] = growth inhibition of GSK3B-pretreated HCT116 cells – cell-based, CellTiter-Glo, 0.2 to 20 µM (AID 1117336); details: HCT116 viability after GSK3B inhibitor, at 20 µM, stronger effect = higher value
# [4] = inhibition of endothelial tube formation, primary screen, imaging, VEGF stimulated, CD31 staining, tube area, NPC library (AID 1117340;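 active means compound that reduces growth-factor-driven endothelial tube area in a mixed cell culture, no cutoff stated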); details: VEGF-stimulated ADSC/ECFC co-culture, at 10 µM, stronger effect = higher value
# [5] = GLP1 release stimulators, primary, NCI-H716, NPC library (AID 1117341;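 active means compound raises GLP1 secretion from the human gut endocrine cells, with no numeric limit stated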); details: NCI-H716 cells, at 10 µM, stronger effect = higher value
# [6] = HCT116 colon cancer cell growth inhibition, primary screen, CellTiter-Glo luminescence, NPC library (AID 1117342;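 active means compounds that lower survival of HCT116 colon cancer cells in the luminescence readout, no numeric limit stated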); details: at 20 µM (top of the series)
# [7] = reduced SW480 viability measured with CellTiter-Glo, NPC library, primary (AID 1117343;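 active means compounds that lower viability of the colon cancer cells in the luminescence readout, with no numeric limit stated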); details: CellTiter-Glo luminescence; at 20 µM (top of the series) unless noted
# [8] = NPC library primary testing for decreased DLD-1 cell viability via CellTiter-Glo (AID 1117346;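 active means compounds that lower survival of DLD-1 colon cancer cells in the luminescence readout, no cutoff given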); details: DLD-1 viability, CellTiter-Glo luminescence; at 20 µM (top of the series)
# [9] = EMT-state selective cytotoxicity in co-culture – imaging, PC-3E GFP, TEM4-18 mCherry, primary screen (AID 1345086;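 active means compounds killing one labelled cell type while sparing the other, by normalised counts and ratio limits, not self-fluorescent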;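 on all read-outs here: cells exposed to compound for 72 h before imaging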;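 on red/green cell ratio (normalised): normalised mesenchymal count divided by normalised epithelial count so high means epithelial killing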); details: PC-3E GFP / TEM4-18 mCherry co-culture, imaging cell counts, at 1 µM; for red/green cell ratio (normalised): actives lie on both sides, counts scaled to control wells, 1 = unselective
# [10] = viability loss with induced miR-34 in A549 – imaging, A549 dox-inducible miR-34, nuclei and caspase counts, primary screen (AID 1347080;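 active means compounds whose cell count with miR-34 switched on is under 0.7 times the count with it off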); details: A549 miR-34 inducible, Hoechst nuclei count, 48 h
# [11] = target: NAD(+) hydrolase SARM1 (Homo sapiens) (UniProt Q6SZW1); test: blocking NAD cleavage by SARM1 SAM-TIR – cell lysate, NAD-Glo luminescence (AID 1508614;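 active means compound whose remaining NAD level is above about 45 nM, limit read from the data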); details: SAM-TIR HEK293T lysate NADase, at 1 µM, stronger effect = higher value
# Sequence of NAD(+) hydrolase SARM1 (Homo sapiens) (Q6SZW1 whole entry, looked up): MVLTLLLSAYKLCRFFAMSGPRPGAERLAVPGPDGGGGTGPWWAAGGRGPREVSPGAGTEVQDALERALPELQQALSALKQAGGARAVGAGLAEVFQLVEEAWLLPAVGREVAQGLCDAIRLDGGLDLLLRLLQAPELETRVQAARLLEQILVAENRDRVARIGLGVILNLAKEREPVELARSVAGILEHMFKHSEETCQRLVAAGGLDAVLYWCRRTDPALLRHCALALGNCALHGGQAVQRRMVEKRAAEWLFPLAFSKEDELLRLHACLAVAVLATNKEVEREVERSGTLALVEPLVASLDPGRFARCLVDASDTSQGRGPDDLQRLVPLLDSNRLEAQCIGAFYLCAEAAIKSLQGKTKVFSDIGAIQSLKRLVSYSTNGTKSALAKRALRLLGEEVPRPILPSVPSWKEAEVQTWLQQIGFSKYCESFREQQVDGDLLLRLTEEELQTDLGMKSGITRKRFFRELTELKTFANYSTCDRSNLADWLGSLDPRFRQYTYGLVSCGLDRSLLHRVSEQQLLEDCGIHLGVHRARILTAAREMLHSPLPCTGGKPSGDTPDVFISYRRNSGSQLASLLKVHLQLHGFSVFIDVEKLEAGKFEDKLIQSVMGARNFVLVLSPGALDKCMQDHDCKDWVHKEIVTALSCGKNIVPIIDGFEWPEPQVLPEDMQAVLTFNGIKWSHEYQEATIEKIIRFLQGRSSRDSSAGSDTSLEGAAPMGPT
# [12] = P. berghei load reduction in hepatocytes – cell-based, HepG2, luciferase luminescence, HepG2 viability, primary screen (AID 624349; in the data active means parasite load remaining mostly below about 12%, no sharp cut-off; inactive means mostly above about 10%;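 further: 100% = mean of DMSO negative control wells on the same plate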); details: P. berghei liver stage in HepG2, luciferase luminescence, concentration not given here; parasite load remaining: stronger effect = lower value; viability: measured here: HepG2 viability without parasites
# [13] = MELAS cybrid and Rieske KO viability enhancers – cell-based, MELAS cybrids, Rieske KO mouse fibroblasts, CellTiter-Glo, primary screen (AID 1508586;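 active means mean z-score across replicates of 1.96 or higher in either the MELAS or the Rieske mutant cell line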;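 further: z relative to plate mean and SD of compound and empty wells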); details: low glucose
# [14] = galactose survival enhancers in mitochondrial complex I cybrids – cell-based, galactose medium, ATP luminescence, primary screen (AID 1645843;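 active means z-score of at least 1.8 in each of two replicates, scored against plate mean and spread of sample wells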;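 further: positive z means more ATP and so rescue of galactose-driven cybrid death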); details: complex I mutant cybrid cells, 72 h, stronger effect = higher value
# [15] = measured here: epithelial PC-3E GFP cell survival
# [16] = measured here: mesenchymal TEM4-18 mCherry cell survival
# [17] = stronger effect = lower value, cell number ratio, induced over uninduced
# [18] = measured here: relative caspase fold change +Dox/-Dox
# [19] = measured here: total cells with miR-34 induction, stronger effect = lower value
# [20] = measured here: total cells without miR-34 induction
# [21] = MELAS cybrid survival, CellTiter-Glo 48 h, stronger effect = higher value
# [22] = Rieske KO mouse fibroblast survival, CellTiter-Glo 72 h
smiles,measurement,setting,value
NC(=O)CCCCC1CCSS1 (stereo not given),nuclear beta-catenin stimulation,[1]; at 10 µM,-0.8% (inactive)
same,nuclear beta-catenin stimulation,"[1]; stimulation, at 2 µM",2.1%
same,insulin secretion stimulation,[2],-0.6% (inactive)
same,viability decrease,[3],-164% (inactive)
same,tube area decrease,[4],18% (inactive)
same,GLP1 secretion stimulation,[5],-0.8% (inactive)
same,inhibition of viability,[6],-10.3% (inactive)
same,viability decrease (inhibition),[7],-43.7% (inactive)
same,viability decrease (inhibition),[8],-25.4% (inactive)
same,red/green cell ratio (normalised),[9],1.02 (inactive)
same,normalised cell number,[9]; [15],0.81
same,normalised cell number,[9]; [16],0.82
same,fold change,[10]; [17],0.89 (inactive)
same,fold change,[10]; [18],1.01
same,cell count,[10]; [19],8370
same,cell count,[10]; [20],9400
same,remaining NAD,[11],10 nM (inactive)
CC(O)(P(=O)(O)O)P(=O)(O)O,parasite load remaining,[12],84.2% (inactive) and 72.4% (inactive) and 27.7% (inactive)
same,viability,[12],97.4% and 110% and 90%
same,nuclear beta-catenin stimulation,[1]; at 10 µM,3.1% (inactive)
same,nuclear beta-catenin stimulation,"[1]; stimulation, at 2 µM",1.7%
same,insulin secretion stimulation,[2],0.9% (inactive)
same,viability decrease,[3],12.5% (inactive)
same,tube area decrease,[4],8.2% (inactive)
same,GLP1 secretion stimulation,[5],1.6% (inactive)
same,inhibition of viability,[6],9.4% (inactive)
same,viability decrease (inhibition),[7],2.7% (inactive)
same,viability decrease (inhibition),[8],9.1% (inactive)
same,red/green cell ratio (normalised),[9],0.95 (inactive)
same,normalised cell number,[9]; [15],1.05
same,normalised cell number,[9]; [16],1
same,z-score,[13]; [21],-0.62 (inactive) and 0.631 (inactive)
same,z-score,[13]; [22],-0.885 and -0.197
same,remaining NAD,[11],10 nM (inactive)
same,z-score,[14],-2.15 (inactive) and 0.43 (inactive)
CCOC(=O)c1ccc(O)cc1,parasite load remaining,[12],75.1% (inactive)
same,viability,[12],94.6%
same,nuclear beta-catenin stimulation,[1]; at 10 µM,-0.6% (inactive)
same,nuclear beta-catenin stimulation,"[1]; stimulation, at 2 µM",0.9%
same,insulin secretion stimulation,[2],5.1% (inactive)
same,viability decrease,[3],1.8% (inactive)
same,tube area decrease,[4],-5% (inactive)
same,GLP1 secretion stimulation,[5],2.1% (inactive)
same,inhibition of viability,[6],4.1% (inactive)
same,viability decrease (inhibition),[7],29.4% (inactive)
same,viability decrease (inhibition),[8],11.2% (inactive)
same,red/green cell ratio (normalised),[9],0.82 (inactive)
same,normalised cell number,[9]; [15],1.05
same,normalised cell number,[9]; [16],0.86
same,fold change,[10]; [17],0.873 (inactive)
same,fold change,[10]; [18],1.39
same,cell count,[10]; [19],10900
same,cell count,[10]; [20],12500
same,remaining NAD,[11],10 nM (inactive)
CC(=O)NC(Cc1ccccc1)C(=O)O (stereo not given),nuclear beta-catenin stimulation,[1]; at 10 µM,1% (inactive)
same,nuclear beta-catenin stimulation,"[1]; stimulation, at 2 µM",-0.2%
same,insulin secretion stimulation,[2],-2.3% (inactive)
same,viability decrease,[3],-0.2% (inactive)
same,tube area decrease,[4],-0.2% (inactive)
same,GLP1 secretion stimulation,[5],2.6% (inactive)
same,inhibition of viability,[6],3.2% (inactive)
same,viability decrease (inhibition),[7],23.3% (inactive)
same,viability decrease (inhibition),[8],8.55% (inactive)
same,red/green cell ratio (normalised),[9],0.91 (inactive)
same,normalised cell number,[9]; [15],1.11
same,normalised cell number,[9]; [16],1.01
same,remaining NAD,[11],10 nM (inactive)
Cc1c(F)c(N2CCNC(C)C2)cc2c1c(=O)c(C(=O)O)cn2C1CC1 (stereo not given),nuclear beta-catenin stimulation,[1]; at 10 µM,0.7% (inactive)
same,nuclear beta-catenin stimulation,"[1]; stimulation, at 2 µM",-0.2%
same,insulin secretion stimulation,[2],1.15% (inactive)
same,viability decrease,[3],57.3% (active)
same,tube area decrease,[4],-1% (inactive)
same,GLP1 secretion stimulation,[5],-0.4% (inactive)
same,inhibition of viability,[6],39.5% (inactive)
same,viability decrease (inhibition),[7],0% (inactive)
same,viability decrease (inhibition),[8],-10.1% (inactive)
same,red/green cell ratio (normalised),[9],1 (inactive)
same,normalised cell number,[9]; [15],1.13
same,normalised cell number,[9]; [16],1.12
same,z-score,[13]; [21],0.28 (inactive)
same,z-score,[13]; [22],-0.0779
CCN(CC)CCOc1ccc2c(c1)C(=O)c1cc(OCCN(CC)CC)ccc1-2,parasite load remaining,[12],151% (inactive) and 24.6% (inactive)
same,viability,[12],84.5% and 89%
same,nuclear beta-catenin stimulation,[1]; at 10 µM,8.6% (inactive)
same,nuclear beta-catenin stimulation,"[1]; stimulation, at 2 µM",0.3%
same,insulin secretion stimulation,[2],3.7% (inactive)
same,viability decrease,[3],-16.4% (inactive)
same,tube area decrease,[4],13% (inactive)
same,GLP1 secretion stimulation,[5],3.6% (inactive)
same,inhibition of viability,[6],52.8% (active)
same,viability decrease (inhibition),[7],95.3% (active)
same,viability decrease (inhibition),[8],38.8% (inactive)
same,red/green cell ratio (normalised),[9],1.18 (inactive)
same,normalised cell number,[9]; [15],0.79
same,normalised cell number,[9]; [16],0.93
same,fold change,[10]; [17],0.841 (inactive)
same,fold change,[10]; [18],3.57
same,cell count,[10]; [19],9990
same,cell count,[10]; [20],11900
same,remaining NAD,[11],10 nM (inactive)
